# From PubChem BioAssay AID1347426 (Functional Genomics Laboratory (NCATS/FGL), 2020)
# In all, about 31,000 sequences went through this assay and about 1,400 (4.5%) were called active.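 The calls were made as follows: active = median seed-adjusted z-score above 1 or below -1; inactive = the rest.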 Only a selection was taken, and actives are over-represented in it overall.
# Experiment: Novel Modifiers of Survival Motor Neuron (SMN) Protein: Gene Identification via Genome-wide siRNA Screen;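 also: luminescence tracks full-length SMN protein made from the SMN2 reporter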
# Conditions: HEK293T SMN2-luciferase reporter, siRNA knockdown, 72 h; actives lie on both sides
# Summary of the method: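 Luciferase signal, proportional to full-length SMN made from an SMN2 cDNA reporter in stable HEK293T cells, was read 72 h after siRNA reverse transfection. Values were expressed as MAD scores after non-targeting-control normalization and log10 conversion; seed analysis flagged off-targets.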
row,Sequence,median seed-adjusted z-score
1,CCUACCAUCUUGUCCCUAATT against SLC7A6,-0.0877 (inactive)
2,CCAAUACACUAGCAGUUAATT against TCP1,-1.02 (active)
3,CGACUGGAUUAAGCAGUAUTT against ATP6V1C1,0.0821 (inactive)
4,GAGCAAAUCAAAGAACUAATT against TSC22D1,0 (inactive)
5,GGAACUCGUGCAUCUCCAATT against CD93,-0.0879 (inactive)
6,GACCCAUACAGAAAGUAGATT against SSR1,-0.434 (inactive)
7,GGAGUAUAUUGAGUAUGGATT against CNOT1,1.2 (active)
8,GGCUCUCGUAUGUAACGUATT against USP24,0.101 (inactive)
9,GCAAGAUCUUAUCCACAGATT against CIP29,-1.18 (active)
10,GCUUGAGUAUAGAUAAAGATT against PAM,0 (inactive)
11,GGGUCUCAGAAGACGUGUATT against CRAT,-1.42 (active)
12,GUUAAUCACAUACACCAAATT against GPR22,0.705 (inactive)
13,CGACUUGUUGUAUAAGUAUTT against DYNC1LI2,-0.491 (inactive)
14,GUGCGAUUCUGGAUGACAATT against EVI1,0 (inactive)
15,GGAGAACUACCAGAACCUUTT against ZNF74,1.17 (active)
16,CAACAACACCUGUUGCUUUTT against RGS17,-0.627 (inactive)
17,CUUUGUCUAUGUCACCAUUTT against IMP5,0.559 (inactive)
18,GAGUUAUGGUGAACCCACATT against CDKN2B,0.0154 (inactive)
19,GCACCGAACCCGUCUAUCATT against POU3F4,-0.314 (inactive)
20,GGUGACCGGUUACUUGGGATT against FFAR1,0.248 (inactive)
21,GACUGUCGCUGGUUGGAGATT against ACPT,-0.114 (inactive)
22,GGAUCCGAGAGUCACCCAATT against LLGL1,-1.13 (active)

row,Sequence,median seed-adjusted z-score
1,GAUCGGCACUUACACCUGUTT against OPHN1,0.692 (inactive)
2,CCACCAAUCACGAACCUAATT against IL3RA,-0.951 (inactive)
3,CAGUUCAUGUGGAUCAUCATT against GABARAPL2,0.528 (inactive)
4,GGGUUAGACGGAUACAAGATT against LILRA2,-0.103 (inactive)
5,GGUAAUGACUCCACAGGGATT against SNRPN,-0.571 (inactive)
6,GGAUAGAAUAUGUAACGGUTT against SUPT6H,-2.54 (active)
7,CCUUCUGUAGGAUGCAUUUTT against LY6G5B,-1.29 (active)
8,UGCCUUAUCUGGAAGCAAATT against ERMAP,-0.276 (inactive)
9,CAUUGAAACUGAUAAACCATT against ARCN1,-1.25 (active)
10,CCUCCAACGUAUCAUGAGATT against CYP7A1,-0.0092 (inactive)
11,GGUCGAGUUCUACUACAAATT against IPO11,-0.245 (inactive)
12,GCAAGAAACUCCACCCUUUTT against RGS3,0.065 (inactive)
13,GCAUACAUAUGGUAUAGCATT against DDX20,-0.0137 (inactive)
14,GGCACUCAGCGCAAGAAGATT against TIGD5,0 (inactive)
15,GCAGUAUCGAGCUUCCGAATT against ACAD10,-0.269 (inactive)
16,GAAGUGUUUGAAUCUCGUATT against AKAP3,0.0138 (inactive)
17,CAACAAGUGUAACGACGAUTT against SMPD3,-0.0115 (inactive)
18,CCAAGAUGCUCAGUCAUCATT against MAP4K1,0 (inactive)
19,GGACAUGAACCAUACGAAUTT against PRPF8,-1.54 (active)
20,GCCUAAUUGCGGAACAUAUTT against ESCO1,0.755 (inactive)
21,CCUGUGGUUUGCUAUCUAATT against SLC24A5,-0.166 (inactive)
22,UCUACGCAGUGGUCACCAATT against BLK,-0.274 (inactive)

row,Sequence,median seed-adjusted z-score
1,GGAACAACGGUGGAGAUUUTT against ITGB5,-0.00882 (inactive)
2,CAUGUACUAUUUUCAGUAUTT against SETD8,-1.52 (active)
3,CCUCGAGACUAUACGGUUATT against MED26,-1.86 (active)
4,CCAUCAGUACAUAUCCGAATT against ABCA8,-0.666 (inactive)
5,GUGUAAGGAUCAAAAAGAATT against ZNF682,-0.155 (inactive)
6,CACGAGGAGUGGACAAUAUTT against UCK1,-0.599 (inactive)
7,CAAAAGUAUUCUUAGGAAATT against SLC25A15,-0.0116 (inactive)
8,GUAAGGCAAAGACUCCCUATT against ZNF673,0.419 (inactive)
9,GGAAAUCUGUCACAUCGUATT against NR1I3,0.000933 (inactive)
10,GCAUCUGCGAUGUGAGGAATT against RYBP,0.831 (inactive)
11,GUCUAUCUCUUGUCUAAAATT against HYAL4,-0.236 (inactive)
12,GCUGACCGCUGGGUGAUAATT against TMPRSS6,1.29 (active)
13,CAUUGGACAGUAUUACAAATT against UBE2U,-0.0545 (inactive)
14,GGAACUAAACUUGAUCUUATT against RAC1,-0.0348 (inactive)
15,GCAACAUCGUGUUCUUGAATT against GAL3ST1,0.263 (inactive)
16,GCAAGGAGCUAGAGCCUUUTT against MOBKL2B,-0.613 (inactive)
17,GCCUUUUACGCAAACAUGUTT against P2RY8,-0.136 (inactive)
18,GAAGCGACUGUUUUAGAAATT against EIF4E3,0 (inactive)
19,CCGGCUACCUGAUCGUGUATT against PITPNM1,-0.203 (inactive)
20,GGACGUACAGUGGUGGUAATT against ABCA3,-0.363 (inactive)
21,GGAUGUUCGUCAUAUUGAATT against IRAK3,0.155 (inactive)
22,GCGCAUCUAUCAACCCAAUTT against MLNR,-0.038 (inactive)

row,Sequence,median seed-adjusted z-score
1,GCUCGGUCUGGUGAACUAATT against KLF3,0.628 (inactive)
2,CAAACAUCUAUGCAGCAAATT against MS4A8B,0.207 (inactive)
3,CGAAAAACCAUAGACUACATT against WDR33,3.27 (active)
4,UGACCUUUCCUAUCUAUAATT against MCART6,0.714 (inactive)
5,GGAUAUAACGAGAAUGUCUTT against MED27,-1.62 (active)
6,GGAAAUGAGUGUCUGAACATT against CHMP6,-1.81 (active)
7,GUGUAAGAACUACUACAGATT against HPR,0.237 (inactive)
8,CGAUAUAAGCUCCGAGAGATT against POLR2E,-1.25 (active)
9,GCAGCGAGUCAGUAACUUUTT against SUPT4H1,-1.01 (active)
10,AGAUCUGCAUGAAACAACATT against VPS16,0.306 (inactive)
11,GAAUGUUGACUCUACUGCATT against POLR3K,0.504 (inactive)
12,GAGUCUUUAUUGGUAAAGATT against GLRX,-0.0561 (inactive)
13,GGAAAACGGCAUUGCAGAATT against SLC23A2,-0.0585 (inactive)
14,CAGUUGCCUAUAUCCUAUATT against TDRKH,-0.434 (inactive)
15,AGUCCUCGGUGAUGCGUGATT against LMNB2,-0.15 (inactive)
16,CGAUGGGUCUGUGCACAAATT against TGM2,0.413 (inactive)
17,GCGGCUCCAUUUACCAGAATT against VDAC1,0.133 (inactive)
18,GGAUCGGGUUUACUCAGAATT against ACTR6,0.189 (inactive)
19,GUGUAUUACCUGAGAAUCATT against CYP24A1,0.136 (inactive)
20,GGCCCUAUGUAUAUGCUUUTT against AK3,-0.0313 (inactive)
21,GCACCUAUAUUUACUACUUTT against TTC3,-1.17 (active)
22,GAUCUCAAAUCAGAGUUAATT against ANXA7,0.671 (inactive)

row,Sequence,median seed-adjusted z-score
1,CCUCGAUAUUUUAACCUUUTT against EID2,-1.04 (active)
2,GCACAGUAGUCACCAAUGATT against FUCA2,0.562 (inactive)
3,GAAACUAUAUCCACAUCAATT against GIPR,0.475 (inactive)
4,CACUUACGGUGUGAAAGGATT against SOX5,0.123 (inactive)
5,GUGUCUCUGCUCUAAGUAATT against B4GALT1,0 (inactive)
6,GCAGGAUUGUGAUCCACCATT against PCGF3,0.876 (inactive)
7,GCCUUCUGAUGGUAGAUCUTT against RANBP17,-0.123 (inactive)
8,GCAUCUCAAUAUCAACAAUTT against LINGO2,0.123 (inactive)
9,GUGACCUUGUCAUUCCGUATT against RGS5,0 (inactive)
10,GGCCUACAACGAAAGUGAATT against CAMKK1,0 (inactive)
11,GCAUCGUCACUGUCAUGAATT against ITPR3,-1.28 (active)
12,GAACAUGUCUUUAACGGAUTT against TJP2,0.0668 (inactive)
13,GGAACGAAGAGAACUAGAATT against OFD1,0 (inactive)
14,GCUCAGUUCUCGUCAAGGATT against ARIH2,0.0449 (inactive)
15,GGAUCAGCCGAGGAUGAAATT against PPP1R15A,0.539 (inactive)
16,GGGAGGAUUUGAUCGGACATT against SPEN,-1.69 (active)
17,CCUCGACCCUGUUUCUUAUTT against ARL4D,-0.523 (inactive)
18,UGGAAUACAUGGAUCAGAATT against HEPACAM,-0.063 (inactive)
19,AGAACUUUGUGCACCGUGATT against ZAP70,-0.674 (inactive)
20,GCCUAUGAUUUAGGACUAATT against MNDA,0.232 (inactive)
